The record followed here is the supplement of paper PMC11417369.

Over roughly 25,000 sequences, “ln(normalized median fluorescence intensity)” has its median near 7.1; the highest 2% begin near 10. Many of the other results were omitted from the sample, so the highest values are more common in it than they were.

The assay concerns PfSIP2 AP2 domain 1 (GST-tagged). As to the kind of experiment: gcPBM binding intensity (ln(normalized median fluorescence intensity)); higher = stronger DNA binding. An outline of the steps:
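Binding intensity values are the highest Masliner-normalised natural-log median intensity among replicate spots of either probe orientation. The binding step lasted 1 h in 1× PBS with 1% milk, 0.2 mg/ml BSA, 0.5% salmon testes DNA and 0.03% Triton X-100, using GST-tagged P. falciparum DNA-binding domains expressed in E. coli on an Agilent 4 × 180k array of primer-extended double-stranded 36-bp intergenic genomic probes plus negative controls. Alexa488 anti-GST antibody and a 488 nm scan detected bound protein.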
“CGAACTGCACTTTTTAGTACTTAATAATTATTTTTT [XGTACX_site2446]”: the “gcPBM binding intensity (ln)” value was 8.47.

For the sequence “CATATATGGTTATATACATGCACCATTATATTATTA [TGCATGCA_site520]”, the “gcPBM binding intensity (ln)” value turned out to be 10.3.

With “AACATACGACAATACGCACACATATAAGTACATATT [CACACA_site8584]”, the “gcPBM binding intensity (ln)” value was determined as 7.13.

As to “TCTAACATATCTTTAATACACACTTAAAAAAGTACT [CACACA_site652]”, the “gcPBM binding intensity (ln)” value amounted to 7.03.

Regarding “AGTACATTTTTGTGTGTGCACTAATATTATATACTT [GTGCAC_site9568]”, the “gcPBM binding intensity (ln)” value worked out at 10.3.

“AAAGAAATATATACAAAAATATGAACAATTTATTAT [XGTACX_negctrl_site78]”: the “gcPBM binding intensity (ln)” value was 6.81.

For the sequence GTCTATATATTTTAGGTGCAACGTAAATGTAAAAAT, the “gcPBM binding intensity (ln)” value was found to be 10.7.

Turning to “AAAATGAACAGACACACACACATATTTATATTTATA [CACACA_site7182]”, the “gcPBM binding intensity (ln)” value stood at 6.96.

As to ATGTTAATTAATGAGGTGCATTGAATATTTCAATAA, the “gcPBM binding intensity (ln)” value was 10.6.

With “TTATAATTTTAATGTGCACACAATTAAAATATTATA [CACACA_site5172]”, the “gcPBM binding intensity (ln)” value amounted to 9.21.

As to ATATATAAATAAATAGTGCATTTTAATATTTAACGT, the “gcPBM binding intensity (ln)” value amounted to 9.27.

Regarding “TGTTTTTCATAGTGCACACATAACCAAAAATAGTAT [CACACA_site3150]”, the “gcPBM binding intensity (ln)” value came to 10.8.

Consider “AATATTGTATATAATAAACACACAATATTAAAAATA [CACACA_site8262]”, for which the “gcPBM binding intensity (ln)” value stood at 6.99.

“ATTTTTTTTTTTTTTATTCCCCTTTCGAAAAAAACC [CACACA_negctrl_site1139]”: the “gcPBM binding intensity (ln)” value was determined as 7.18.

In the case of “TATATATATATAATATGTACATATAATCAACATTTT [XGTACX_site3915]”, the “gcPBM binding intensity (ln)” value worked out at 8.68.

For the sequence “TTTTTTAAAAGAAAATAAAAAATAAGCATAATATGA [CACACA_negctrl_site1574]”, the “gcPBM binding intensity (ln)” value turned out to be 7.06.

For the sequence “ATAATTCCATAAAATAGACACACGAATGTATAATAT [CACACA_site477]”, the “gcPBM binding intensity (ln)” value is 7.

Regarding “TTTATTTTATCATTTGCACACGCACCCCCACATAAA [CACACA_site8007]”, the “gcPBM binding intensity (ln)” value was 11.5.

As to “TGTGTATAAGTCACTTGTACTAGTAGTAAAAAAAAA [XGTACX_site4341]”, the “gcPBM binding intensity (ln)” value stood at 6.85.

For the sequence “TATTAAATTATATAGACACACATTATGTATATATAT [CACACA_site345]”, the “gcPBM binding intensity (ln)” value was determined as 7.49.

In the case of ATATATTTTATATGTGTGCACTATATATATATATAT, the “gcPBM binding intensity (ln)” value worked out at 10.2.

As for “TCTTTATCCTTTCTCTTTTTATTAATTATAATATTC [TGCATGCA_negctrl_site584]”, the “gcPBM binding intensity (ln)” value is 6.99.

Regarding “CATATAATAAATAATTGTACTTGATATAATATTATG [XGTACX_site3562]”, the “gcPBM binding intensity (ln)” value amounted to 6.91.

In the case of “TATATAATACGAATTTGTACATATTAAATAAATTAT [XGTACX_site93]”, the “gcPBM binding intensity (ln)” value was determined as 6.84.

“AAGTGTATATAAAAATGTACATATTTCGATTTAAAT [XGTACX_site4161]”: the “gcPBM binding intensity (ln)” value amounted to 7.11.

With “TTTTTTTCTATAATACACCAGAAAAAAAAATTAAAA [TGCATGCA_negctrl_site257]”, the “gcPBM binding intensity (ln)” value is 6.96.

Regarding “TTATTTACTTATTGCACACATATAAAATATATTTAT [CACACA_site3101]”, the “gcPBM binding intensity (ln)” value was 7.74.

Turning to “AAAAAAAGAATGTGAACACACACATTGAATATAATT [CACACA_site8341]”, the “gcPBM binding intensity (ln)” value is 6.79.

“ATTATTTGTAATATAACACACACAAAAAAAGACTCG [CACACA_site8487]”: the “gcPBM binding intensity (ln)” value was determined as 7.1.

As for “TTAAGTAGTACATACACACACATATACAAAAAGAAA [CACACA_site3972]”, the “gcPBM binding intensity (ln)” value came to 7.3.

Turning to “ATATAAATATAGTGTGCACACACATAATATATATAT [CACACA_site8713]”, the “gcPBM binding intensity (ln)” value turned out to be 8.66.

“TAAAATATTTCAAAGGTGCAATGATAATTTAAGACG [GTGCAC_site9609]”: the “gcPBM binding intensity (ln)” value came out at 10.4.

Take “GTGTGCAAAAATTGTTGTACATTATATATAAAAAAA [XGTACX_site3246]”: the “gcPBM binding intensity (ln)” value stood at 7.79.

Regarding “ATAATGAAGACTTTTTTACACACTTCATATATTATA [CACACA_site8630]”, the “gcPBM binding intensity (ln)” value was 6.96.

Turning to “TATAGATAAGAATATGCACACATTTTATTTTTTTTT [CACACA_site1982]”, the “gcPBM binding intensity (ln)” value was determined as 7.16.

“ATTTTTTTTTTTTTATGTACATATAGGTGCAAATCA [XGTACX_site6748]”: the “gcPBM binding intensity (ln)” value turned out to be 11.4.

Turning to “TAAAATATTATCTACGCACACATTAAAATAAAAAAA [CACACA_site3709]”, the “gcPBM binding intensity (ln)” value was 7.17.

For “CATAATTTAAAAAAGGTGCAAAATGGATAATATATA [GTGCAC_site9657]”, the “gcPBM binding intensity (ln)” value worked out at 11.

“TTTTTAAAATATTTAACACACAATTATAATGCATAA [CACACA_site3932]”: the “gcPBM binding intensity (ln)” value was 7.23.

Regarding “CATATTTACTATCACACACACGATATATATAAATAT [CACACA_site1241]”, the “gcPBM binding intensity (ln)” value was 7.25.

Regarding “TATTATATTCTGCTTACACACATATATATATATATA [CACACA_site3060]”, the “gcPBM binding intensity (ln)” value amounted to 9.32.

In the case of “TGTGTGTGTATATGTGTGCACATATAAAATAGAAGA [GTGCAC_site9714]”, the “gcPBM binding intensity (ln)” value was determined as 8.95.

In the case of “AAAAAAAAAGATCACACACACATAAATATAAACAAA [CACACA_site5285]”, the “gcPBM binding intensity (ln)” value came out at 6.92.

Consider “CATATATAAATATAAATATATATATATATATATATG [XGTACX_negctrl_site493]”, for which the “gcPBM binding intensity (ln)” value stood at 7.56.

Regarding “ATATATAACGTGCACACACACATTTACGTATGAATA [CACACA_site6948]”, the “gcPBM binding intensity (ln)” value was 10.4.

As to “AAAAGGAACGGACACACACACATATATATATATATA [CACACA_site5894]”, the “gcPBM binding intensity (ln)” value is 9.31.

As for “TATAATAGTTCATAGGTGCAATATAATAAATTTATA [GTGCAC_site9573]”, the “gcPBM binding intensity (ln)” value stood at 9.98.

As to “TAAAATATTATAAAATGTACAAAACATATAAATATA [XGTACX_site5315]”, the “gcPBM binding intensity (ln)” value was 6.8.

For the sequence ACACACAATACAAAAGTGCATATAATAATTAATCAT, the “gcPBM binding intensity (ln)” value is 8.76.

Consider “TTCTTTGCTTTTCAAACACACAAAAGTTATTATATT [CACACA_site521]”, for which the “gcPBM binding intensity (ln)” value stood at 7.22.

In the case of “ATCATATTTTTATGTGTGCACTTTTTTTTTTTTTTT [GTGCAC_site9555]”, the “gcPBM binding intensity (ln)” value came out at 10.8.

Consider “TTTTAAGATATAAATTAATACTTATATATATAGATA [CACACA_negctrl_site22]”, for which the “gcPBM binding intensity (ln)” value came out at 6.75.

As for “ATATGTTTTGTTTACGTGCACTGCTTTGTTTATATA [GTGCAC_site9622]”, the “gcPBM binding intensity (ln)” value stood at 9.56.

For “CGCATATTTTATGTTTGTACTCATATGAATATCATA [XGTACX_site4717]”, the “gcPBM binding intensity (ln)” value worked out at 6.97.

Turning to “TAGGGATTATACCACACACACATACACATAAATATA [CACACA_site3178]”, the “gcPBM binding intensity (ln)” value was determined as 7.08.

For “TGTATGTTTGGGTGCACACATAAATATTATATATAG [CACACA_site3397]”, the “gcPBM binding intensity (ln)” value came out at 12.2.

As for “TATTGTATATAATAAACACACAATATTAAAAATATA [CACACA_site1057]”, the “gcPBM binding intensity (ln)” value is 6.8.
